Test results taken from PubChem BioAssay AID1159580 (chemical genetic matrix, 2015).
“And” between values parts separate entries of the source, which are not always exact repeats. Equal values may be shown once. In all, about 5,500 compounds went through this assay and about 2,000 (36%) were called active. About 18% were inconclusive and are not listed. Cut-off read from the data, not from the text of the source: active = normalized growth mostly below about 0.91 (no sharp cut-off); inconclusive = no clear call, values can overlap the other calls; inactive = mostly above about 0.92. The list shows a part of the results.

Test: chemical genetic growth profiling, strain panel (AID 1159580);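 note: tested at 20 µM; growth read once vehicle control cultures reached saturation at 30 °C; 1 = growth at the plate median or of vehicle wells; lower values mean less growth of the strain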
Details: growth OD

Measured: normalized growth

CC(C)NCC(O)c1ccc(O)c(O)c1 (stereo not given)
inactive: S. cerevisiae deletion strains, locus YJR075W, strain HOC1, active compounds read low 1.01 and 1.02 | S. cerevisiae deletion strains, locus YKL009W, strain mrt4, active compounds read low 0.979 | S. cerevisiae deletion strains, locus YKL068W, active compounds read low 0.994 | S. cerevisiae deletion strains, locus YKL085W, strain MDH1 (second series), active compounds read low 0.994 | S. cerevisiae deletion strains, locus YKL085W, strain MDH1, active compounds read low 0.994 | S. cerevisiae deletion strains, locus YKL160W, strain elf1, active compounds read low 0.966 | S. cerevisiae deletion strains, locus YKL190W, strain CNB1, active compounds read low 0.996 | S. cerevisiae deletion strains, locus YKR001C, strain vps1, active compounds read low 0.985 | S. cerevisiae deletion strains, locus YKR026C, strain gcn3, active compounds read low 0.991 | S. cerevisiae deletion strains, locus YKR091W, strain srl3, active compounds read low 0.996 | S. cerevisiae deletion strains, locus YLL001W, strain dnm1, active compounds read low 0.955 | S. cerevisiae deletion strains, locus YLL026W, active compounds read low 0.997 | S. cerevisiae deletion strains, locus YLL041C, strain sdh2, active compounds read low 0.99 | S. cerevisiae deletion strains, locus YLR027C, strain aat2, active compounds read low 1 | S. cerevisiae deletion strains, locus YLR039C, strain RIC1, active compounds read low 1.08 | S. cerevisiae deletion strains, locus YLR058C, strain SHM2, active compounds read low 1.01 | S. cerevisiae deletion strains, locus YLR102C, strain apc9, active compounds read low 1 | S. cerevisiae deletion strains, locus YLR113W, strain HOG1, active compounds read low 0.97 | S. cerevisiae deletion strains, locus YLR221C, strain rsa3, active compounds read low 0.949 | S. cerevisiae deletion strains, locus YLR258W, strain gsy2, active compounds read low 0.979 | S. cerevisiae deletion strains, locus YLR262C, strain YPT6 (second series), active compounds read low 0.954 | S. cerevisiae deletion strains, locus YLR262C, strain YPT6, active compounds read low 1.01 | S. cerevisiae deletion strains, locus YLR268W, strain sec22, active compounds read low 1 | S. cerevisiae deletion strains, locus YLR320W, strain mms22, active compounds read low 0.962 | S. cerevisiae deletion strains, locus YLR330W, strain CHS5, active compounds read low 1.02 | S. cerevisiae deletion strains, locus YLR342W, strain FKS1 (second series), active compounds read low 1.01 | S. cerevisiae deletion strains, locus YLR342W, strain FKS1, active compounds read low 0.991 | S. cerevisiae deletion strains, locus YLR357W, strain rsc2, active compounds read low 0.959 | S. cerevisiae deletion strains, locus YLR370C, strain arc18, active compounds read low 0.977 | S. cerevisiae deletion strains, locus YLR371W, strain rom2, active compounds read low 0.998 | S. cerevisiae deletion strains, locus YLR384C, strain iki3, active compounds read low 0.996 | S. cerevisiae deletion strains, locus YLR418C, strain cdc73, active compounds read low 0.986 | S. cerevisiae deletion strains, locus YML016C, strain PPZ1, active compounds read low 1.01 | S. cerevisiae deletion strains, locus YML032C, strain rad52, active compounds read low 0.989 | S. cerevisiae deletion strains, locus YML120C, strain ndi1, active compounds read low 0.966 | S. cerevisiae deletion strains, locus YML124C, strain tub3, active compounds read low 1 | S. cerevisiae deletion strains, locus YMR058W, strain fet3, active compounds read low 0.991 | S. cerevisiae deletion strains, locus YMR078C, strain ctf18, active compounds read low 1.01 | S. cerevisiae deletion strains, locus YMR125W, strain sto1, active compounds read low 0.98 | S. cerevisiae deletion strains, locus YMR129W, active compounds read low 0.991 | S. cerevisiae deletion strains, locus YMR205C, strain PFK2, active compounds read low 0.971 | S. cerevisiae deletion strains, locus YMR223W, strain ubp8, active compounds read low 0.99 | S. cerevisiae deletion strains, locus YMR231W, strain pep5, active compounds read low 0.999 | S. cerevisiae deletion strains, locus YMR307W, strain GAS1, active compounds read low 0.937 and 1.01 | S. cerevisiae deletion strains, locus YNL067W, strain RPL9B, active compounds read low 1.01 | S. cerevisiae deletion strains, locus YNL071W, strain lat1, active compounds read low 0.995 | S. cerevisiae deletion strains, locus YNL128W, strain TEP1, active compounds read low 0.973 | S. cerevisiae deletion strains, locus YNL153C, strain GIM3, active compounds read low 1 | S. cerevisiae deletion strains, locus YNL175C, strain NOP13, active compounds read low 1.01 and 0.97 | S. cerevisiae deletion strains, locus YNL183C, strain NPR1, active compounds read low 0.957 | S. cerevisiae deletion strains, locus YNL197C, strain WHI3, active compounds read low 1.02 and 0.975 | S. cerevisiae deletion strains, locus YNL209W, strain ssb2, active compounds read low 0.989 | S. cerevisiae deletion strains, locus YNL224C, strain SQS1, active compounds read low 1 and 0.985 | S. cerevisiae deletion strains, locus YNL233W, strain BNI4, active compounds read low 1.01 | S. cerevisiae deletion strains, locus YNL248C, strain rpa49, active compounds read low 0.981 | S. cerevisiae deletion strains, locus YNL250W, strain rad50, active compounds read low 0.985 | S. cerevisiae deletion strains, locus YNL271C, strain bni1, active compounds read low 1 | S. cerevisiae deletion strains, locus YNL298W, strain CLA4, active compounds read low 0.998 | S. cerevisiae deletion strains, locus YNL307C, strain MCK1, active compounds read low 0.998 | S. cerevisiae deletion strains, locus YNL322C, strain KRE1 (second series), active compounds read low 0.988 | S. cerevisiae deletion strains, locus YNL322C, strain KRE1, active compounds read low 1.01 and 1 | S. cerevisiae deletion strains, locus YNR049C, strain mso1, active compounds read low 0.995 | S. cerevisiae deletion strains, locus YNR052C, strain pop2, active compounds read low 1 | S. cerevisiae deletion strains, locus YOL006C, strain TOP1, active compounds read low 1.01 | S. cerevisiae deletion strains, locus YOL012C, strain htz1 0.826 | S. cerevisiae deletion strains, locus YOL147C, strain pex11, active compounds read low 1 | S. cerevisiae deletion strains, locus YOR001W, strain rrp6, active compounds read low 0.991 | S. cerevisiae deletion strains, locus YOR061W, strain CKA2, active compounds read low 1.01 | S. cerevisiae deletion strains, locus YOR069W, strain VPS5, active compounds read low 1.01 | S. cerevisiae deletion strains, locus YOR070C, strain gyp1, active compounds read low 0.985 | S. cerevisiae deletion strains, locus YOR080W, strain dia2, active compounds read low 0.992 | S. cerevisiae deletion strains, locus YOR083W, strain WHI5 (second series), active compounds read low 0.998 and 0.969 | S. cerevisiae deletion strains, locus YOR083W, strain WHI5, active compounds read low 0.981 | S. cerevisiae deletion strains, locus YOR106W, strain vam3, active compounds read low 0.953 | S. cerevisiae deletion strains, locus YOR136W, strain idh2, active compounds read low 0.997 | S. cerevisiae deletion strains, locus YOR144C, strain elg1, active compounds read low 1 | S. cerevisiae deletion strains, locus YOR184W, strain ser1, active compounds read low 1.01 | S. cerevisiae deletion strains, locus YOR231W, strain MKK1, active compounds read low 0.952 | S. cerevisiae deletion strains, locus YOR265W, strain rbl2, active compounds read low 0.996 | S. cerevisiae deletion strains, locus YOR270C, strain vph1, active compounds read low 0.995 | S. cerevisiae deletion strains, locus YOR290C, strain snf2, active compounds read low 0.939 | S. cerevisiae deletion strains, locus YOR316C, strain cot1, active compounds read low 1.01 | S. cerevisiae deletion strains, locus YPL051W, strain arl3, active compounds read low 0.967 | S. cerevisiae deletion strains, locus YPL055C, strain LGE1, active compounds read low 1.01 | S. cerevisiae deletion strains, locus YPL078C, strain atp4, active compounds read low 0.983 | S. cerevisiae deletion strains, locus YPL106C, strain sse1, active compounds read low 0.929 | S. cerevisiae deletion strains, locus YPL240C, strain hsp82, active compounds read low 0.976 | S. cerevisiae deletion strains, locus YPL241C, strain CIN2, active compounds read low 0.994 | S. cerevisiae deletion strains, locus YPL256C, strain CLN2, active compounds read low 0.99 | S. cerevisiae deletion strains, locus YPR119W, strain clb2, active compounds read low 0.995 | S. cerevisiae deletion strains, locus YPR141C, strain kar3, active compounds read low 0.992 | S. cerevisiae deletion strains, locus YPR163C, strain tif3, active compounds read low 0.999 | S. cerevisiae deletion strains, locus YPR167C, strain met16, active compounds read low 0.997 | S. cerevisiae deletion strains, strain wtn01, active compounds read low 0.993 | S. cerevisiae strains, strain wild type, active compounds read low 0.994
